# Compounds without any hit were thinned out: in the full panel of roughly 83,000, 20% have a hit.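 The endpoint reported here, percent growth, reads 100 for growth as untreated, 0 for no net growth and -100 for all cells dead.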 Unmarked numbers belong to inactive results. The source made the active and inactive calls. Rule for the calls: active = growth percent below 10; inactive = the rest.
# Columns and labels:
# Test in all cases: NCI-60 one-dose screen, 48 h (100 = growth as untreated, 0 = no growth, -100 = all killed)
# Settings in all cases: 10 µM unless noted
# T-47D breast = system: T-47D breast
# BT-549 breast = system: BT-549 breast
# MDA-MB-435 melanoma = system: MDA-MB-435 melanoma
# SW-620 colon = system: SW-620 colon
# MCF7 breast = system: MCF7 breast
# HCT-116 colon = system: HCT-116 colon
# HCC-2998 colon = system: HCC-2998 colon
# KM12 colon = system: KM12 colon
SMILES,growth (T-47D breast),growth (BT-549 breast),growth (MDA-MB-435 melanoma),growth (SW-620 colon),growth (MCF7 breast),growth (HCT-116 colon),growth (HCC-2998 colon),growth (KM12 colon)
CCN1C(=O)N(CC)C2C1NN=c1s/c(=C\c3ccc(Cl)cc3Cl)c(=O)n12 (stereo not given),58.8%,15.9%,-24.8% (active),20.5%,14%,9.71% (active),7.2% (active),7.47% (active)
CNC(=O)c1cc(Oc2ccc3c(c2)sc2nc(-c4cc(OC)c(OC)c(OC)c4)cn23)ccn1,-4.73% (active),24%,51.7%,77.4%,32.1%,55.2%,74.6%,66.3%
Cc1ccc(-c2nc3nc(-c4ccccc4)nc(N4CCNCC4)c3o2)cc1,-68.4% (active),-71.9% (active),-87.4% (active),-69.4% (active),-66.2% (active),-77.1% (active),-86.8% (active),-87.9% (active)
COc1cc(-n2cc(-c3cc(O)c(C/C=C(\C)CCC=C(C)C)c(O)c3)nn2)cc2c1O[C@]1(C)CC[C@@H](O)C(C)(C)[C@H]1C2,5.7% (active),29%,16.6%,11.7%,7.25% (active),8.36% (active),10.2%,15.9%
CC(=O)N1N=C(c2ccc(Nc3nc(Nc4ccc(Cl)cc4)nc(Nc4ccc(Cl)cc4)n3)cc2)CC1c1ccco1 (stereo not given),67.6%,104%,84.5%,114%,83%,91.3%,128%,92.7%
N#C/C(=C\c1ccc(Br)cc1)n1nnc2ccc(F)cc21,8.46% (active),1.54% (active),-34.1% (active),-48.4% (active),5.23% (active),-75.3% (active),-63.6% (active),-24.7% (active)
Cc1cccc(Cl)c1NC(=O)c1ccc2nc(NC(=O)NCCN(C)C)sc2c1,88.1%,82.1%,47%,103%,48.9%,92.1%,105%,97.1%
COC(=O)c1c2c(c(C)[n+]([O-])c1C)C(=O)C(NCc1ccc(Cl)cc1)=CC2=O,37.5%,77.9%,9.83% (active),45.9%,35.9%,11.5%,59.6%,48.8%
COC(=O)[C@H]1CCCN1C[C@@H](O)CN1C(=O)/C(=C\c2cc(OC)c(OC)c(OC)c2)c2ccccc21,86.7%,111%,96.5%,95.7%,70.5%,92.8%,102%,98.9%
Cc1nc2sc(C(=O)Nc3ccccc3)c(N)c2cc1C(=O)c1ccccc1,46.3%,68.4%,-33.7% (active),27.8%,11.5%,29.7%,18.2%,33.7%
COc1ccccc1NC(=O)Cn1cc(CN2CCN(c3ccnc4cc(Cl)ccc34)CC2)nn1,81.7%,96.8%,97.6%,91.9%,83.5%,98.3%,107%,89.6%
COc1ccc(-c2nnc3n(C)c(=O)c4ccccc4n23)cc1N,24.2%,31.2%,-19.6% (active),20.3%,18.6%,20.2%,49.7%,28.3%
C=C(C)[C@@H]1CC[C@]2(C(=O)NCC#CCN3CCN(C)CC3)CC[C@]3(C)[C@H](CC[C@@H]4[C@@](C)(CCC#N)[C@H](C(=C)C)CC[C@]43C)[C@@H]12,34.9%,78.6%,54.6%,45.5%,50.5%,26.4%,25.2%,45.9%
CC1=Nc2cnc(Nc3ccc(OCCN4CCCC4)cc3)nc2Nc2ccccc21,61.1%,88.2%,72.2%,68.4%,75%,73.6%,72.2%,15.2%
Clc1ccc(Nc2nnc(COc3ccccc3)c3ccccc23)cc1,-5.86% (active),-9.97% (active),-3.33% (active),15.4%,1.31% (active),1.21% (active),8.55% (active),0.179% (active)
CCSc1nc(NC)c2cc(-c3ccc(C(F)(F)F)cc3)ccc2n1,91.4%,94.4%,102%,105%,92.8%,96.9%,111%,103%
CCN1CCN(c2cc(C(=O)Nc3nc(-c4cc(OC)c(OC)c(OC)c4)cs3)cc(C(F)(F)F)c2)CC1,43.7%,75.2%,74.4%,65.6%,39.8%,33.4%,43.9%,71.1%
C#CCOc1cccc(Nc2ncnc3ccc(NC(=O)CCl)cc23)c1,-39.1% (active),-68.9% (active),-2.66% (active),-27.1% (active),-20.1% (active),-51.3% (active),-61.9% (active),-51.4% (active)
COC(C(=O)[C@@H](O)[C@@H](C)O)[C@@H]1Cc2cc3cc(O[C@H]4C[C@@H](O[C@H]5C[C@@H](O)[C@H](O)C(C)O5)[C@H](O)C(C)O4)c(C)c(O)c3c(O)c2C(=O)[C@H]1O[C@H]1C[C@@H](O[C@H]2C[C@@H](O[C@H]3C[C@@H](O)[C@H](OC)C(C)O3)[C@@H](O)C(C)O2)[C@H](O)C(C)O1 (stereo not given in full),-0.919% (active),-22.9% (active),-54.2% (active),11.3%,6.29% (active),12.1%,1.1% (active),13.7%
COc1ccc(C/C(C)=C(/c2ccc(OCCN3CCCCC3)cc2)c2ccc(OC(=O)NCc3ccccc3)cc2)cc1,-82.3% (active),-76.4% (active),-95.4% (active),-83.5% (active),-84.6% (active),-90.3% (active),-92.5% (active),-81.2% (active)
O=C(CSc1nc(-c2ccccc2)[nH]c1S(=O)(=O)c1ccccc1)NC1CC1,46.3%,105%,108%,104%,65.2%,94.2%,69%,100%
CC1(C)CCC(S(=O)(=O)c2ccc3c(c2)/C(=N\O)c2cc(S(=O)(=O)N4CCC(O)(c5cccc(C(F)(F)F)c5)CC4)ccc2-3)CC1,-83.4% (active),-80.8% (active),-93.5% (active),-92.9% (active),-70.9% (active),-87.7% (active),-82.9% (active),-86.7% (active)
O=C(CSc1nc2ccc([N+](=O)[O-])cc2[nH]1)Nc1ccc(F)cc1,16.6%,65.2%,53.1%,86%,62.1%,54.7%,75.7%,64%
Cc1ccc(Cc2cnc(NC(=O)c3cc(Br)cs3)s2)cc1,44.4%,37.1%,-16.5% (active),42%,30.3%,32.9%,82.9%,47.3%
CSc1nnc(-c2cnn3c2NC(c2ccccc2)C3)n1-c1ccc(C(F)(F)F)cc1 (stereo not given),54.2%,85.7%,-25.7% (active),50.9%,26.9%,46%,85.9%,49.3%
O=C(Nn1c2c(sc1=NCc1ccccc1)C(=O)c1ccccc1C2=O)c1cc2ccc1CCc1ccc(cc1)CC2,35.1%,77.3%,-85.5% (active),77.5%,40%,55.9%,101%,74.8%
CCCCC(=O)c1ccco1,79.4%,102%,98.8%,97%,90.9%,91.6%,94.3%,106%
CN([O-])c1nc(N(C)[O-])nc(N2CCOCC2)n1.CN([O-])c1nc(N(C)[OH2+])nc(N2CCOCC2)n1.[Fe+3],93% [100 µM],85.8% [100 µM],-30.5% [100 µM] (active),58.3% [100 µM],90.1% [100 µM],65.8% [100 µM],114% [100 µM],33.6% [100 µM]
Fc1cccc(CNc2c3ccccc3nc3ccccc23)c1F,68.3%,90.6%,87.3%,41.4%,29.8%,17.5%,58.4%,87%
O=C1/C(=C\c2cn(-c3ccccc3)nc2-c2ccc(-c3cccs3)cc2)CCc2ccccc21,66.4%,70%,-24.6% (active),41.9%,38.3%,43.7%,79.8%,49.4%
